Source: PubChem BioAssay (EPA / NIEHS)
Results filed as inconclusive are left out. The source made the active and inactive calls. How the source made its calls: active means hit-call score of the fitted dose curve at least 0.9, where 1 is the maximum; inconclusive means response in the unintended direction; inactive means score below 0.9.

How the values were obtained:
[1] = LTEA_HepaRG_LDH_cytotoxicity: Cytotoxicity Assessment in the Life Technologies and Expression Analysis (LTEA) Assay (AID 2283563)
Procedure, shortened: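 LDH release into culture medium read after 48 h chemical treatment of HepaRG cells. Duplicate wells, eight-point half-log series topping at 100 uM, 0.5% DMSO vehicle and baseline.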

[2] = Tanguay_ZF_120hpf_MORT_legacy: (Legacy) Oregon State University Tanguay Lab 120 Hour Post-fertilization zebrafish Assay for Mortality (AID 2283633)
Procedure, shortened: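 Static waterborne exposure from 6 to 120 hpf at 28C of single dechorionated wild-type (5D) embryos per well, 0.64% DMSO final. Death recorded present/absent by brightfield at 24 and 120 hpf.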

[3] = Tanguay_ZF_120hpf_YSE_legacy: (Legacy) Oregon State University Tanguay Lab 120 Hour Post-fertilization zebrafish Assay for Yolk Sac Edema (AID 2283634)
Procedure, shortened: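 Presence or absence of yolk sac edema was recorded at 120 hpf in surviving larvae. These were wild-type Tropical 5D embryos, chorion removed at 4 hpf, held in static exposure at 28C from 6 hpf with 0.64% DMSO vehicle.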

[4] = Tanguay_ZF_120hpf_EYE_legacy: (Legacy) Oregon State University Tanguay Lab 120 Hour Post-fertilization zebrafish Assay for Eye Malformation (AID 2283636);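 further: binary presence or absence of eye malformation scored by brightfield in 120 hpf larvae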
Procedure, shortened: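 Dechorionated Tropical 5D zebrafish embryos, one per well from 6 hpf, static exposure to 120 hpf at 28C, 0.64% DMSO. Eye malformation scored present/absent by brightfield; dead embryos not scored.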

[5] = Tanguay_ZF_120hpf_SNOU_legacy: (Legacy) Oregon State University Tanguay Lab 120 Hour Post-fertilization zebrafish Assay for Snout Malformation (AID 2283637)
Procedure, shortened: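 Dechorionated tropical 5D wild-type zebrafish embryos exposed statically from 6 to 120 hpf at 28C, one per well, in 0.64% DMSO. Snout malformation scored as present/absent by brightfield at 120 hpf; dead embryos not scored.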

[6] = Tanguay_ZF_120hpf_JAW_legacy: (Legacy) Oregon State University Tanguay Lab 120 Hour Post-fertilization zebrafish Assay for Jaw Malformation (AID 2283638)
Procedure, shortened: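 Binary jaw-malformation call at 120 hpf by brightfield microscopy. Embryos (Tropical 5D strain, chorion removed at 4 hpf) were dosed statically at 6 hpf, one per well, at 28C with 0.64% DMSO. Embryos that died were not scored.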

[7] = Tanguay_ZF_120hpf_OTIC_legacy: (Legacy) Oregon State University Tanguay Lab 120 Hour Post-fertilization zebrafish Assay for Otic Vesicle Malformation (AID 2283639)
Procedure, shortened: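 Otic vesicle malformation is read as a yes/no morphology call at 120 hpf. Exposure is static at 28C with 0.64% (vol/vol) DMSO; embryos that die are excluded from non-mortality endpoints.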

[8] = Tanguay_ZF_120hpf_PE_legacy: (Legacy) Oregon State University Tanguay Lab 120 Hour Post-fertilization zebrafish Assay for Pericardial Edema (AID 2283640)
Procedure, shortened: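 Scoring was binary, by brightfield microscopy at 120 hpf, and skipped where mortality occurred. Wild-type embryos were kept under sealed, foil-covered static exposure at 28C in 0.64% (vol/vol) DMSO.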

[9] = Tanguay_ZF_120hpf_BRAI_legacy: (Legacy) Oregon State University Tanguay Lab 120 Hour Post-fertilization zebrafish Assay for Brain Malformation (AID 2283641)
Procedure, shortened: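 Binary brightfield scoring of brain malformation at 120 hpf in Tropical 5D larvae held under static exposure at 28C (0.64% v/v DMSO), non-mortality endpoints skipped if dead. Positive control: 5uM trimethyltin chloride; fit versus DMSO.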

[10] = Tanguay_ZF_120hpf_SOMI_legacy: (Legacy) Oregon State University Tanguay Lab 120 Hour Post-fertilization zebrafish Assay for Somite Malformation (AID 2283647)
Procedure, shortened: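 Binary somite-defect scoring at 120 hpf, omitted for embryos that died, in wild-type (Tropical 5D) zebrafish with chorion removed by pronase at 4 hpf; static exposure began 6 hpf, single embryos per well, 28C, 0.64% DMSO; fitted positive versus DMSO.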

[11] = Tanguay_ZF_120hpf_PFIN_legacy: (Legacy) Oregon State University Tanguay Lab 120 Hour Post-fertilization zebrafish Assay for Pectoral Fin Malformation (AID 2283648);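 further: each larva judged yes or no for fin defect by brightfield with dead larvae skipped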
Procedure, shortened: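 Dechorionated Tropical 5D wild-type zebrafish embryos, one per well, statically exposed from 6 to 120 hpf at 28C with 0.64% DMSO final. Pectoral fin malformation scored present/absent by brightfield at 120 hpf; not scored in dead embryos.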

[12] = Tanguay_ZF_120hpf_CFIN_legacy: (Legacy) Oregon State University Tanguay Lab 120 Hour Post-fertilization zebrafish Assay for Caudal Fin Malformation (AID 2283649)
Procedure, shortened: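 Binary brightfield scoring of caudal fin defects at 120 hpf after static, light-shielded exposure at 28C from 6 hpf. Tropical 5D embryos, chorion removed with pronase at 4 hpf, final DMSO 0.64%.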

[13] = Tanguay_ZF_120hpf_PIG_legacy: (Legacy) Oregon State University Tanguay Lab 120 Hour Post-fertilization zebrafish Assay for Pigmentation Malformation (AID 2283650)
Procedure, shortened: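 Dechorionated Tropical 5D wild-type embryos, one per well from 6 hpf, statically exposed at 28C in the dark until 120 hpf, 0.64% DMSO final. Pigmentation scored present/absent by brightfield microscopy; dead embryos not scored; fitted versus DMSO.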

[14] = Tanguay_ZF_120hpf_CIRC_legacy: (Legacy) Oregon State University Tanguay Lab 120 Hour Post-fertilization zebrafish Assay for Circulatory Malformation (AID 2283651)
Procedure, shortened: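 Using wild-type Tropical 5D zebrafish, we exposed dechorionated embryos from 6 to 120 hpf in embryo medium with 0.64% DMSO. Circulatory defects were scored as present or absent; 5uM trimethyltin chloride served as positive control.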

[15] = Tanguay_ZF_120hpf_SWIM_legacy: (Legacy) Oregon State University Tanguay Lab 120 Hour Post-fertilization zebrafish Assay for Swim Bladder Malformation (AID 2283654);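 further: swim bladder malformation in each larva scored yes or no under brightfield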
Procedure, shortened: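 Dechorionated wild-type Tropical 5D zebrafish embryos, one per well from 6 hpf, were statically exposed at 28C until 120 hpf in 0.64% DMSO. Swim bladder malformation scored as present/absent by brightfield microscopy; not scored in dead larvae.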

[16] = Tanguay_ZF_120hpf_TRUN_legacy: (Legacy) Oregon State University Tanguay Lab 120 Hour Post-fertilization zebrafish Assay for Truncated Body (AID 2283655)
Procedure, shortened: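 Binary presence/absence of truncated body is recorded at 120 hpf by brightfield, with non-mortality endpoints skipped after death. Exposure is static from 6 hpf in sealed dark plates at 28C, using dechorionated wild-type zebrafish, 0.64% DMSO.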

[17] = Tanguay_ZF_120hpf_NC_legacy: (Legacy) Oregon State University Tanguay Lab 120 Hour Post-fertilization zebrafish Assay for Notochord and Tail Malformation (AID 2283656)
Procedure, shortened: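 Dechorionated 5D zebrafish, 1/well from 6 hpf; static exposure to 120 hpf, 28C, sealed, dark; final DMSO 0.64% v/v. NC scored binary (present/absent); dead embryos not scored. Fit vs DMSO baseline, gain direction.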

[18] = Tanguay_ZF_120hpf_TR_legacy: (Legacy) Oregon State University Tanguay Lab 120 Hour Post-fertilization zebrafish Assay for Touch Response (AID 2283667)
Procedure, shortened: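 Tropical 5D wild-type zebrafish embryos statically exposed to 120 hpf at 28°C, sealed and dark-covered, 0.64% DMSO final; touch response scored as present/absent by brightfield microscopy at 120 hpf. Trimethyltin chloride 5 uM positive control; dead embryos not scored.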

[19] = Tanguay_ZF_120hpf_ActivityScore_legacy: (Legacy) Oregon State University Tanguay Lab 120 Hour Post-fertilization zebrafish Assay Score for Activity (AID 2283742)
Procedure, shortened: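 Dechorionated Tropical 5D embryos, one per well from 6 hpf, statically exposed to 120 hpf at 28 °C in 0.64% DMSO. Mortality and malformations scored binary by brightfield microscopy; activity score combines 18 endpoints, fitted positively versus DMSO.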

[20] = target: Glucocorticoid receptor (Homo sapiens) (UniProt P04150); assay: NVS_NR_hGR: NovaScreen (NVS) Nuclear Receptor Binding Assay for human Glucocorticoid Receptor (GR) (AID 2283363);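 further: activity is loss of specific radioligand binding signal relative to DMSO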
Procedure, shortened: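 Cell-free radioligand displacement assay on extracted human GR, read 16 h after dosing by filter-based scintillation counting. Screened in duplicate at 25 uM, then concentration series for actives; loss of signal versus DMSO baseline.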

Measured: AC50

Glucocorticoid receptor (Homo sapiens), sequence (P04150 whole entry, looked up): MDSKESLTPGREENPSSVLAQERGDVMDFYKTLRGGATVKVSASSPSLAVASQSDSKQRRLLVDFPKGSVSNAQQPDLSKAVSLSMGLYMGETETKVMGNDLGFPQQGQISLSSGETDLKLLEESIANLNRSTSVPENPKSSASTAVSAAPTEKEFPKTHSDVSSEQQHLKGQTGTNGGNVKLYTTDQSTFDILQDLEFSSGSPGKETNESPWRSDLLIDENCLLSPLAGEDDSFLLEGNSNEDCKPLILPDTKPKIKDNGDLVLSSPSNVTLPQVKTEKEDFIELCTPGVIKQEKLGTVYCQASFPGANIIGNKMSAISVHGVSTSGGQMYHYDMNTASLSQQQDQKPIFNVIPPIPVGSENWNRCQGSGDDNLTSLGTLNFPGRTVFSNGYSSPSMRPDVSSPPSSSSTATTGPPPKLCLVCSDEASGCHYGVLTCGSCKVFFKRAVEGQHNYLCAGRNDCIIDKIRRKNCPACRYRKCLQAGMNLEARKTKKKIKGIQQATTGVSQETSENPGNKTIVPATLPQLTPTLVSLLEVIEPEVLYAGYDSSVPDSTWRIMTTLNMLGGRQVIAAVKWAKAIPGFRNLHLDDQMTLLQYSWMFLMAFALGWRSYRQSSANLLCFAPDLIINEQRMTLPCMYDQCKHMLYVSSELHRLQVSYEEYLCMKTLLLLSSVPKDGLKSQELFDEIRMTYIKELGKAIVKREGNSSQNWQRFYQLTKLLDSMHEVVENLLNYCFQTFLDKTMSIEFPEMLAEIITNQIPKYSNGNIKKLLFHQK

CCC(C)=NO
not listed: [20]
inactive: all other assays above

CCCCC(CC)COC(=O)CS (stereo not given)
active: [20] 25 µM
